PrP 5UTR inh – suppresses PrP 5' UTR mRNA reporter expression; inhibition, % (no concentration beside the values); cell-based PrP 5' UTR mRNA reporter, plate reader; 340,000 compounds, 0.35% hits; in the data active means inhibition above about 52%; further: 0 = median of the neutral control wells
PrPC TRFRET – inhibitors of human cell surface prion protein PrPC | 370,000 compounds, 0.43% hits | TR-FRET read-out | inhibition, % at 13.8 µM | AID 720596; in the data active means inhibition above about 24%; further: 0% = median of the test wells and 100% = reference compound wells
BJeLR lethal – kills HRASV12-expressing BJeLR cells | 300,000 compounds, 0.17% hits | BJeLR (HRASV12) viability, CellTiter-Glo ATP luminescence, 48 h | AID 1554 | inhibition, % (no concentration beside the values); in the data active means inhibition above about 50%; inconclusive means no clear call, values can overlap the other calls
Yp Topo-I inh – inhibitors of Yersinia pestis topoisomerase I; Y. pestis Topo-I cleavage product accumulation, plate reader; activity, % at 10 µM; 360,000 compounds, 0.064% hits; AID 504884; in the data active means activity above about 50%, passing the limit was not always enough; inconclusive means no clear call, values can overlap the other calls
PfHsp40 yeast – rescue of PfHsp40-mediated yeast toxicity; S. cerevisiae expressing PfHsp40, growth rescue, ATP luminescence; growth rescue, % at 12.5 µM; 340,000 compounds, 0.68% hits; in the data active means growth rescue above about 28%, passing the limit was not always enough; inconclusive means no clear call, values can overlap the other calls;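 further: yeast W303a lacking pdr1 and pdr3 grown in galactose medium; growth measured after three days at 30 °C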
CCHFV vOTU inh – CCHFV vOTU protease inhibition | inhibition, % at 11.5 µM | Pep-AMC fluorescence | AID 651958 | 370,000 compounds, 0.55% hits; in the data active means inhibition above about 30%; further: 0% = vehicle wells with enzyme and 100% = no enzyme wells
PrP 5UTR single – prion 5' UTR mRNA inhibition, cherry-pick retest; shares compounds with PrP 5UTR inh; cell-based prion protein 5' UTR reporter, plate reader; inhibition, % at 2.5 µM; 1,100 compounds, 48% hits; AID 504592; in the data active means inhibition above about 54%; inconclusive means no clear call, values can overlap the other calls
Numbers without * were called inactive; ? = inconclusive; · = not tested or not shown. This is a sample that favours compounds with a hit; in the whole collection about 2% have one here.

SMILES	PrP 5UTR inh	PrPC TRFRET	BJeLR lethal	Yp Topo-I inh	PfHsp40 yeast	CCHFV vOTU inh	PrP 5UTR single
CCN(CC)CCNC(=S)NC(=O)c1cn(-c2ccccc2)nc1-c1ccc(OC)cc1	67*	-9	13	-7	0	8	6
CCC(CO)Oc1cc(NCc2cccc(C)c2)c2ncn(C(C)C)c2c1 (stereo not drawn)	-6	-11	·	-2	1	20	·
Cc1cccc(C(=O)O/N=C(\N)c2ccccn2)c1	56*	0	4	8	-2	10	75*
CCOC(=O)C1=NN(C(=O)c2ccc(OC)cc2)C(O)(c2ccc(Cl)cc2)C1 (stereo not drawn)	-27	3	3	25	1	10	·
Cc1ccc(C(C)NC(=S)NCc2ccc(F)cc2)cc1C (stereo not drawn)	-18	8	9	12	11	3	·
O=C(O)c1ccc(N/N=C/c2ccc(-c3ccccc3)cc2)cc1	-67	10	5	8	0	9	·
CCCN1C=CC(=C2C(=O)c3ccccc3C2=O)C=C1	93*	-44	68*	12	-1	4	96*
C=C(C1=CCN(S(=O)C(C)(C)C)[C@@H]1CCO)c1ccccc1 (stereo partly drawn)	59*	3	·	-3	0	2	-14
COC(=O)[C@]12C[C@H](CC(=O)NCc3cccc4ccccc34)C(=O)N(Cc3ccc(Cl)cc3Cl)C1=C[C@H](C(C)C)O[C@@H]2C1CC1	·	-7	·	·	·	19	·
Clc1ccc(CO/N=C(\Cn2ccnc2)c2ccc(Cl)cc2Cl)c(Cl)c1	·	·	12	·	·	·	·
CC(C)(C)[C@H]1COC(=O)CCCC/C=C\C[C@H](CC(=O)NCCO)C(=O)N1	58*	2	·	2	0	3	?
CCCCN1CCN(C2=NC(=O)N(c3ccc(Br)cc3)C(=O)C2)CC1	·	0	·	·	·	-4	·
O=C1CCCN1c1ccc(S(=O)(=O)NCCOc2ccccc2)cc1	-2	2	6	-13	-1	5	·
COc1c(C=O)c2c(c(OC)c1OC)-c1ccc(OC)c(=O)cc1C(NC(C)=O)CC2 (stereo not drawn)	58*	7	·	5	6	28	86*
CC(C)(C)NC(=S)N1CCC(C(=O)c2ccc(Cl)cc2)CC1	56*	-1	-4	-5	-1	3	12
Cc1n[nH]c(C)c1S(=O)(=O)N1CCCC(C(=O)NCc2ccc(F)cc2)C1 (stereo not drawn)	84*	4	-8	-12	1	5	3
O=c1oc2ccccc2cc1-c1cn2ccccc2n1	81*	-12	40	0	-1	-9	?
CN(C)S(=O)(=O)c1ccc2nc(COCc3nc4ccc(S(=O)(=O)N(C)C)cc4[nH]3)[nH]c2c1	·	3	·	·	·	·	·
CN(C)c1ccc2c(c1)C(=NO)c1ccccc1-2	68*	·	·	-20	7	·	-73
Cc1[nH]nc2c1C(c1ccc(Br)cc1)N(Cc1ccccc1)C2=O (stereo not drawn)	·	-4	·	·	·	0	·
O=C(Nc1ccccc1Cl)c1ccc(C(=O)Nc2ccccc2Cl)cc1	76*	-4	·	-4	-1	12	1
CC(=O)N1c2ccccc2C(C)=NCC1C(=O)NC1CCCCC1 (stereo not drawn)	·	7	·	·	·	-5	·
Cc1ccc(C(=O)O/N=C(\N)c2ccccn2)cc1C	87*	3	-22	9	-3	7	77*
c1ccc(CCNc2nc(-c3ccccn3)nc3ccccc23)cc1	-12	10	27	32	4	-2	·
COC(=O)C1=C(C)N(Cc2cccc(C(F)(F)F)c2)C(=NCc2ccc(OC)cc2)NC1c1ccccc1 (stereo not drawn)	·	-10	·	·	·	16	·
Cc1cc(N2CCN(CC(C)(C)O)C[C@H]2C)ccc1N1CCN(Cc2ccccc2)[C@@H](C)C1	·	10	·	·	·	23	·
c1ccc(Nc2nnc(-c3ccc4c(c3)OCO4)o2)cc1	·	6	·	·	·	1	·
c1ccc(NN=C2c3ccccc3-c3ccccc32)cc1	-21	2	·	-1	2	-7	·

Assay outcomes (PubChem BioAssay)
